Compounds with a hit are over-represented: about 1.1% of the library has one in this group of screens.
HTT ATP protect – protects HTT-Q103 PC12 cells, measured by ATP; PC12 HTT-Q103 induced, cytoprotection, ATP luminescence, 40 h; Potency, µM (top dose mostly 56.4 µM), usual class: activators; actives 0.14% (n = 230,000); also: nearly all actives have a fitted effect of over 45% in size
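Quantitative HTS on tebufenozide-induced (100 nM) PC12 cells expressing HTTQ103 exon 1–GFP; compounds tested as a concentration series; survival measured via cellular ATP.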
LMNA splice mod – modulators of lamin A splicing | HeLa LMNA splicing GFP/RFP minigene ratio, 48 h | Potency, µM (doses to about 46.1 µM), hits mostly inhibitors | actives 0.01% (n = 200,000); active = well fitted inhibition curve with a large enough effect in the signal ratio, with a control signal flat, not every such curve was filed as active; inconclusive = small, poorly fitted or top-dose-only effect, or effect the other way, or a change in a side signal; the % refers to the signal ratio
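Read-out is the ratio of GFP to DsRed2 object intensity, acquired by 488 nm laser-scanning cytometry on HeLa lamin A-EGFP minigene reporter cells. Compound incubation 48 hrs at 37 °C in Opti-MEM with 2% FBS; DMSO 0.5% final.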
NPSR antagonist – blocks cAMP signaling of the human neuropeptide S receptor | AID 1461 | CHO-NPSR cells, cAMP TR-FRET, antagonist mode | Q6W5P4 | Potency, µM (highest dose often 38.3 µM), usual class: inhibitors | actives 1% (n = 220,000); also: nearly all actives have a fitted effect of over 50% in size
Target sequence (Q6W5P4 whole entry, looked up): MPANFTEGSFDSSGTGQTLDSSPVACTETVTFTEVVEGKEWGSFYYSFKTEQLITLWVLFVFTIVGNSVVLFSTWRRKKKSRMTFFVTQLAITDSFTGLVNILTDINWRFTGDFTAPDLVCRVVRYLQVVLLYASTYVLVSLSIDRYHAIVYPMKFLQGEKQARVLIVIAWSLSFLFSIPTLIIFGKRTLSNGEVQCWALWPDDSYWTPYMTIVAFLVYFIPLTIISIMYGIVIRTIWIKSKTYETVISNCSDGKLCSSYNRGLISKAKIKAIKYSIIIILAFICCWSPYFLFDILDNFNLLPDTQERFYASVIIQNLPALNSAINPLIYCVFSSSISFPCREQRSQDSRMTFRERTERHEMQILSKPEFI
HTT aggregate – inhibitors of mutant huntingtin aggregate formation in PC12 cells | PC12 HttQ103-GFP aggregates, Acumen cytometry, 40 h | Potency, µM (series often up to 46.1 µM), usual class: inhibitors | actives 1.1% (n = 220,000) | AID 1688; also: nearly all actives have a fitted effect of over 60% in size
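Using laser scanning cytometry, GFP-positive aggregates were counted after lysis of PC12 cells induced with 100 nM tebufenozide to express HTT exon 1 Q103–GFP. Compounds were tested in titration.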
CBFb RUNX1 block – blocks binding between human CBF-beta and RUNX1; Q01196+Q13951; AlphaScreen CBFb-His/RUNX1-biotin binding, biochemical; Potency, µM (titrated, usually from 59.8 µM), usual class: inhibitors; 230,000 tested, under 10 active; AID 1477
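CBFb-His/RUNX1-biotin, 30 nM each, preincubated 20 min RT; compound 15 min RT; Ni + streptavidin beads 50 ng each, 90 min RT; AlphaScreen read.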
MBNL1-CUG inh – blocks human MBNL1 binding to CUG repeat RNA. Potency, µM (series often up to 57.5 µM), most hits filed as inhibitors. actives 0.036% (n = 280,000). TR-FRET MBNL1-His/biotin-(CUG)12 binding, 665/545 ratio. AID 2675. Q9NR56; active = well fitted inhibition curve with a large enough effect in the signal ratio, with a control signal flat, not every such curve was filed as active; inconclusive = small, poorly fitted or top-dose-only effect, or effect the other way, or a change in a side signal; inactive = no such curve, though single readings can be large or run the other way; the % refers to the signal ratio
Target sequence (Q9NR56 whole entry, looked up): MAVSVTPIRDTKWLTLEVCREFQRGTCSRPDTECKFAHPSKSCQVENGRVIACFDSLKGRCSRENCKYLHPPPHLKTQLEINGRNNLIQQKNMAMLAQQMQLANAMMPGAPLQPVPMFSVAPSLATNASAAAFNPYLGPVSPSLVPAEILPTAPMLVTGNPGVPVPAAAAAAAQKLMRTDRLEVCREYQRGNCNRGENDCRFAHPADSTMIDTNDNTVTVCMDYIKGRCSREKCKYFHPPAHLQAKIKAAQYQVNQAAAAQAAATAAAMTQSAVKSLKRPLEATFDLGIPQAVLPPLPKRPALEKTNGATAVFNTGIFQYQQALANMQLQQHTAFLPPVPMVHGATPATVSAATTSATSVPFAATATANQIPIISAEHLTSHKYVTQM
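Inhibition of protein-RNA binding appears as loss of TR-FRET between terbium anti-His antibody on MBNL1-His and streptavidin-XL665 on biotin-(CUG)12. Activity is normalized to buffer-only and uninhibited-complex controls.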
Numbers stand for hits; 0 = inactive; ? = inconclusive; - = no result given; [ ] = dose if it differs, or a comment. Unless noted, calls follow the shape of the dose curve; as a rule, active = well fitted curve in the direction sought with a large enough effect; inconclusive = small, poorly fitted or top-dose-only effect, or another doubt; inactive = no such curve, though single readings can be large; an effect the other way counts as inactive or inconclusive.

SMILES | HTT ATP protect | LMNA splice mod | NPSR antagonist | HTT aggregate | CBFb RUNX1 block | MBNL1-CUG inh
Cc1ccc(-c2cc(C(F)F)n3ncc(C(=O)Nc4c(C)nn(Cc5c(Cl)cccc5Cl)c4C)c3n2)cc1 | 0 | 0 | 0 | 0 | 0 | 0
COc1ccccc1OC[C@H](O)CN1CCN(CC(=O)Nc2c(C)cccc2C)CC1 | 0[1.9 µM] | - | - | - | - | -
COc1ccc(-c2nc3scc(CCNS(=O)(=O)c4ccc(Oc5ccccc5)cc4)n3n2)cc1OC | - | 0 | - | - | - | -
Nc1c(S(=O)(=O)c2cccs2)c2nc3ccccc3nc2n1CC1CCCO1 (configuration not stated) | - | 0 | 0 | 0.0022µM | 0 | 0
Cn1c(=O)c(NCCc2ccccc2)c2c3c(cccc31)C(=O)c1ccccc1-2 | 0 | ? | ? | 10µM | ? | ?
CC(C)C[C@H](NC(=O)[C@H](CC(C)C)NC(=O)[C@@H](Cc1c[nH]c2ccccc12)NC(=O)[C@H](Cc1ccccc1)NC(=O)[C@@H](Cc1c[nH]c2ccccc12)NC(=O)[C@H](CCC(N)=O)NC(=O)[C@H](CCC(N)=O)NC(=O)[C@@H]1CCCN1C(=O)[C@H](CCCCN)NC(=O)[C@@H]1CCCN1C(=O)[C@H](N)CCCN=C(N)N)C(N)=O | - | - | - | - | 0 | -
C[N+](C)(C)[C@@H](C1=CCCC1=O)c1ccccc1 | 0[10 µM] | - | - | - | - | -
CCC(C)C(N)C(=O)NC(CC(N)=O)C(=O)NC(CC(C)C)C(=O)NC(CCCCN)C(=O)NC(C)C(=O)NC(CC(C)C)C(=O)NC(C)C(=O)NC(C)C(=O)NC(CC(C)C)C(=O)NC(C)C(=O)NC(CCCCN)C(=O)NC(CCCCN)C(=O)NC(C(=O)NC(CC(C)C)C(N)=O)C(C)CC (configuration not stated) | - | - | - | - | 0 | -
CCOC(=O)CNC(=O)O[C@H]1C(=O)c2ccc(OC)cc2O[C@@H]1c1ccc2c(c1)OCO2 | - | - | - | - | 0 | -
O=C1/C(=C/c2ccc([N+](=O)[O-])cc2)C=C(c2ccccc2)N1c1ccc(O)cc1 | 0 | 0 | 13µM | 0 | 0 | 0
Cc1cccc(Nc2nc(-c3c(C)nc4ccccn34)cs2)c1 | 0 | ? | ? | 11µM | 0 | 0
C1CCC[C@H]2CCCN3CC[C@H](CCCCCC[C@@H]4CCCN5CC[C@H](CC1)OC45)OC23 | 0 | - | - | - | 0 | -
O=c1[nH]c(=O)n(Cc2ccccc2)c2nc(-c3ccc(Oc4ccc(F)cc4)c([N+](=O)[O-])c3)n(CCO)c12 | 0[10 µM] | ? | 6.3µM | 0 | 0 | 0
C=CCN1C=CC(=C/C=C(/C#N)C(=O)OCC)C=C1 | 0[10 µM] | ? | 10µM | ? | 0 | ?
FC(F)(F)c1cccc(N2CCN(C(=S)NC3CCCCC3)CC2)c1 | 0[10 µM] | ? | 0 | 22.4µM | 0 | 0
COC(=O)c1c(NC(=O)c2cccnc2)sc(C(=O)N(C)C)c1C | 1.3µM | 0 | 0 | 0 | 0 | 0
COc1ccc(C(=O)n2cc(C(=O)c3cc(C)ccc3O)cn2)cc1 | 0[10 µM] | 0 | 0 | 32µM | 0 | 0
C=C(C)COc1ccc(-c2[nH]ncc2-c2ccc(Br)cc2)c(O)c1 | - | ? | ? | ? | 0 | 0
Cc1ccc(C)c(N2CCN(C(=O)Nc3ccc4c(c3)N(C)C(=O)CS4)CC2)c1 | 0 | - | 0 | 22µM | 0 | 0
N#Cc1c(-c2ccccc2)cc(-c2ccc(O)cc2)nc1N | - | - | - | - | - | 0
CCCn1c(=O)c(C(=O)NNS(=O)(=O)c2ccc(Cl)cc2)c(O)c2ccccc21 | 0[10 µM] | ? | 0 | 14µM | 0 | -
Nc1nc(N)nc(CCCCc2nc(N)nc(N)n2)n1 | 0[10 µM] | - | - | - | - | -
CC(=O)c1c(O)c2ccccc2n(C(C)C)c1=O | 0 | - | 0 | 13µM | 0 | 0
O[C@@H]1CO[C@H]2[C@@H]1OC[C@@H]2O | 0 | - | - | 0 | - | -
Cc1ccccc1/C=C/c1cc[n+](C)cc1 | 0 | - | 0 | 0 | 0 | ?
SMILES | HTT ATP protect | LMNA splice mod | NPSR antagonist | HTT aggregate | CBFb RUNX1 block | MBNL1-CUG inh
O=C(O)c1cccc(N2C(=O)/C(=C/c3ccc([N+](=O)[O-])cc3)C=C2c2ccccc2)c1 | ? | - | 5µM | 0 | 0 | 0
Cc1ccc(-c2c(C#N)c(N)n3c(nc4ccccc43)c2C#N)cc1 | 0[10 µM] | ? | 0 | 10µM | ? | ?
COc1cccc(/C=N/NC(=O)CNC(=O)c2ccc3c(c2)OCCO3)c1O | 0[10 µM] | ? | 0 | 35.5µM | 0 | 0
CN1/C(=C/c2cc[n+](C)c3ccccc23)C=Cc2ccccc21 | 0 | - | ? | 2.5µM | 0 | ?
CC(C)CCn1c(N)c(S(=O)(=O)c2cccs2)c2nc3ccccc3nc21 | 0[0.074 µM] | 0 | ? | 11µM | ? | 0
COc1ccccc1NC(=S)NC(=O)c1ccc(-c2ccc(Cl)cc2)o1 | 0 | 0 | 0 | 0 | 0 | 0
CCCN1CCC(=O)N(C(CSc2ccc(OC)cc2)CC(C)C)CC1 (configuration not stated) | - | - | - | - | 0 | -
CCCCCc1ccc(OCCC[n+]2ccccc2)c(CCCCC)c1 | 0[10 µM] | - | 0 | 3.2µM | 0 | 0
COc1ccc(N2C(=O)/C(=C/c3ccc([N+](=O)[O-])cc3)C=C2c2ccccc2)cc1 | 0 | ? | 0 | 0 | 0 | 0
CCOc1ccccc1CNCc1cccn1-c1nnc(N2CCN(c3ccccc3)CC2)s1 | - | 0 | - | - | - | -
CN1c2ccccc2C(C)(C)C12C=Nc1c(ccc3ccccc13)O2 (configuration not stated) | 0 | 0 | 0 | 0 | 0 | ?
CCOC(=O)/C(C#N)=C/C=C1/C=CC=CN1C | 0[10 µM] | - | 0 | 0[9.22 µM] | 0 | -
CC1(OC(=O)c2cnc3ccccc3n2)C(=O)C=C2C=C3CCCN3C=C2C1=O (configuration not stated) | 0[10 µM] | 0[9.22 µM] | - | - | 0[13.1 µM] | -
CC(=O)N(C)C1=C(N2CCOCC2)C(=O)c2ccccc2C1=O | 0 | ? | 0 | 25µM | 0 | ?
O=[N+]([O-])c1ccc(-c2nc(C(Cl)Cl)c3ccccc3n2)cc1 | 0[10 µM] | - | 2µM | 1.8µM | 0 | 0
CN1/C(=C\P(=O)(N(C)C)N(C)C)C(C)(C)c2ccccc21 | 0[10 µM] | ? | 0 | 11µM | 0 | ?
O=[N+]([O-])c1ccc(Oc2ccc(F)cc2)c2ccncc12 | 0 | ? | 0 | 10µM | 0 | ?
C=C(C)COc1ccc(-c2n[nH]c(C)c2-c2ccc(Br)cc2)c(O)c1 | 0 | ? | ? | 7.9µM | 0 | 0

Screens from PubChem BioAssay.
